Results as given in PubChem BioAssay AID504332 (National Center for Advancing Translational Sciences (NCATS), 2011).
Among all 350,000 compounds or so, about 31,000 (8.9%) were called active. About 15% were inconclusive and are not listed. The call rests on the fitted dose curve; in most records, active means well fitted inhibition curve with a large enough effect; inconclusive means small, poorly fitted or top-dose-only effect; inactive means no such curve, though single readings can be large or run the other way. Many of the other results were omitted from the sample, so actives are more common in it than they were.

Molecular target: Histone-lysine N-methyltransferase EHMT2 (Homo sapiens) (UniProt Q96KQ7)
Assay: qHTS Assay for Inhibitors of Histone Lysine Methyltransferase G9a; further: nearly all actives have a fitted effect of over 75% in size
Settings: G9a H3K9 monomethylation, AlphaScreen, 2 h; series mostly up to 59 µM; activity, negative = inhibition: at the top concentration
Method in brief: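 Methyltransferase reactions run at room temperature for 2 h (20 nM enzyme, 500 nM biotin-H3K9 peptide, 20 uM SAM) after a 15 min compound preincubation; product detected by AlphaScreen beads and anti-H3K9me1 antibody.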
On the % scale 0 is the no-effect control and ±100 the full control effect; potency means the concentration at half of the fitted maximal effect.

Histone-lysine N-methyltransferase EHMT2 (Homo sapiens), sequence (Q96KQ7 913-1193 limits assumed): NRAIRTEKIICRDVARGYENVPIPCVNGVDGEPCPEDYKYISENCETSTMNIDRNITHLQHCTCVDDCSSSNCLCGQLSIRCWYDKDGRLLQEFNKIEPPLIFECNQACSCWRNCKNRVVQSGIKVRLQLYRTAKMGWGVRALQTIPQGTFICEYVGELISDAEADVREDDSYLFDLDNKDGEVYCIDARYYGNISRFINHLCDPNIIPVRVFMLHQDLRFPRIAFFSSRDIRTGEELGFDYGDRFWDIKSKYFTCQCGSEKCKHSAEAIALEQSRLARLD

Compound	activity, negative = inhibition	Potency
Cc1ccc(C2SCC(=O)N2c2ccccc2)cc1 (stereo unspecified)		inactive
COc1ccc(CC(=O)Nc2nnc3n2CCS3)cc1OC		12.6 µM (active)
COc1ccccc1C1C(C(=O)N2CCCCC2)=C(C)Nc2nc3ccccc3n21 (stereo unspecified)	-8.15% (inactive)	
Oc1ccccc1-c1cc(-c2ccc(Cl)cc2)n[nH]1	-5.84% [at 102 µM] (inactive)	
CC(C)(C)NC(=O)NCc1ccco1	9.25% [at 102 µM] (inactive)	
CC(=O)NC(Cc1ccccc1)C(=O)NC1CCN(c2ncccc2[N+](=O)[O-])CC1 (stereo unspecified)	12.9% [at 102 µM] (inactive)	
CCCn1c(C)cc(/C=C(\C#N)C(=O)OCC(=O)N(C)c2c(N)n(Cc3ccccc3)c(=O)[nH]c2=O)c1C	-50.7% [at 102 µM] (inactive)	
O=C(Nc1cccc(C(=O)NC2CC2)c1)c1ccc(F)c(S(=O)(=O)N2CCOCC2)c1	11.8% [at 0.501 µM] (inactive)	
COc1ccccc1CNC(=O)CS(=O)(=O)c1cccc2nsnc12	3.96% (inactive)	
Cc1cc(O)c(C(=O)/C=C/c2c(F)c(F)c(F)c(F)c2F)c(=O)o1	-25.4% [at 2.33 µM] (inactive)	
S=c1[nH]nc(Nc2ccccc2)s1		1.12 µM (active)
O=C(COc1ccccc1)NCc1ccc2c(c1)CCN2C(=O)c1ccc(F)cc1	-0.362% (inactive)	
CCOc1ccccc1NC(=S)N1CCN(c2cccc(C)c2C)CC1	16.7% [at 102 µM] (inactive)	
CN(C)CCOc1ccc(Cl)cc1C(C)(C)C		8.91 µM (active)
CCN(CC)c1ccc(NC(=O)CN2CCN(CC(=O)Nc3ccc(Cl)cc3)CC2)cc1		7.08 µM (active)
O=C(CSC1=NS(=O)(=O)c2cc(F)ccc2N1)Nc1ccccc1F	-42.2% [at 102 µM] (inactive)	
COc1ccc(CCNC(=O)c2cn(C)c3ccc(S(=O)(=O)N(C)C4CCCCC4)cc3c2=O)cc1OC	7.95% (inactive)	
Cc1cc(C)cc(NC(=O)C(OC(=O)c2ccc(O)cc2)c2ccccc2)c1 (stereo unspecified)	-7.57% [at 12.7 µM] (inactive)	
CC(=O)c1c(C)n(S(=O)(=O)c2ccc(Cl)cc2)c2ccc(NS(=O)(=O)c3ccc(Cl)cc3)cc12	-47.6% (inactive)	
CC(C)c1ccc(NC(=O)Cn2nnc(C(=O)NCCc3ccccc3)c2N)cc1	-34% (inactive)	
O=C(CSc1nnnn1C1CCCC1)N1CCCCC1	-8.4% [at 102 µM] (inactive)	

Compound	activity, negative = inhibition	Potency
CCOC(=O)C1CCN(Cc2nnc(-c3cccc(Br)c3)o2)CC1	-1.61% [at 102 µM] (inactive)	
CSCCC(NC(=O)c1ccco1)C(=O)NCCc1ccc(F)cc1 (stereo unspecified)	40.1% [at 12.7 µM] (inactive)	
CCOc1ccc(C(C)NC(=O)CN2C(=O)NC3(CCCCC3)C2=O)cc1OCC (stereo unspecified)	-0.826% (inactive)	
CC1=C(C(=O)N2CCN(c3cccc(C(F)(F)F)c3)CC2)C2(CCCCC2)OC1=O	-38.2% (inactive)	
CCOc1ccc(C(=O)c2cn(Cc3ccccc3OC)c3ccc(F)cc3c2=O)cc1	-24.1% (inactive)	
O=C(NNC(=S)NCCCN1CCOCC1)c1ccncc1		20 µM (active)
COC(=O)c1ccc(CNC(=O)c2ccc3oc(C(C)C)nc3c2)cc1	29.5% [at 102 µM] (inactive)	
Clc1ccc(CN2CCCCCC2)cc1Cl		22.4 µM (active)
COc1cccc(CNC(=O)C(=O)NCCC2CCCCN2S(=O)(=O)c2ccc(C)cc2)c1 (stereo unspecified)	0.971% [at 0.501 µM] (inactive)	
CCCNC(=O)c1ccc(N2CCC3(CC2)CC(c2cccc(Br)c2)=NO3)c(NC(=O)c2ccco2)c1	7.48% [at 2.33 µM] (inactive)	
Cc1nc(-c2ccccc2)sc1-c1nnc(C2CC2)o1	103% [at 102 µM] (inactive)	
Cc1ccc(C)c(Oc2c(C(F)(F)F)oc3c(CN4CCN(C)CC4)c(O)ccc3c2=O)c1	-27.1% (inactive)	
CCOc1ccc(N(CC(=O)NCC2CCCO2)S(=O)(=O)c2ccc(C)cc2)cc1 (stereo unspecified)		50.1 µM (active)
COc1cccc(NC(=O)CN(C)C(=O)/C=C/c2cn(-c3ccccc3)nc2-c2cccs2)c1	-31.2% [at 102 µM] (inactive)	
Cc1cccc(C(=O)N2CCCN(C(=O)c3cccc(C)c3)CC2)c1	-5.03% [at 12.7 µM] (inactive)	
O=C(Cn1cnc2c(oc3ccccc32)c1=O)Nc1ccc(OC(F)(F)F)cc1	5.06% (inactive)	
CSCCC(NC(=O)c1ccccc1)C(=O)N1CCN(Cc2ccc(Cl)cc2)CC1 (stereo unspecified)	10.6% [at 0.501 µM] (inactive)	
CC1CCc2[nH]c3ccc(C(=O)N(C)CC(=O)Nc4cccc(F)c4)cc3c2C1 (stereo unspecified)		44.7 µM (active)
COc1cccc(C(=O)Nc2ccc(-c3cc(C(F)(F)F)nn3-c3ccccc3)cc2)c1	10.9% (inactive)	
CC(=O)Nc1ccc(OCC(O)CN2CCN(c3ccccc3Cl)CC2)cc1 (stereo unspecified)	6.83% (inactive)	
Cc1ccc(-n2ncc3c(=O)n(Cc4cccc(C(F)(F)F)c4)cnc32)cc1C	4.7% (inactive)	

Compound	activity, negative = inhibition	Potency
COc1ccc(CNC(=O)c2ccc(NS(=O)(=O)c3ccc4[nH]c(=O)[nH]c4c3)cc2)cc1OC	19.8% [at 12.7 µM] (inactive)	
COc1cccc(NC(=O)CN(C)C(=O)CSCc2nc3scc(-c4cccs4)c3c(=O)[nH]2)c1	-5.02% (inactive)	
CCOC(=O)c1ccccc1NC(=O)c1nn(-c2ccc(OC)c(Cl)c2)c(=O)c2c1c1ccccc1n2C	-23.6% (inactive)	
O=C(NCc1ccco1)c1ccc([N+](=O)[O-])cc1Cl	17.2% [at 102 µM] (inactive)	
Cc1ccc(Cl)cc1N1CCN(S(=O)(=O)c2cc3[nH]c(=O)c(=O)[nH]c3cc2C)CC1	-35.6% (inactive)	
COc1ccc(-c2nc3ccccc3o2)cc1NC(=O)c1cc([N+](=O)[O-])ccc1N1CCOCC1	3.44% (inactive)	
Cc1ccc2c(c1)C1CN(C)CCC1N2S(=O)(=O)c1cccc(F)c1 (stereo unspecified)	10.1% (inactive)	
COc1ccc(S(=O)(=O)N(C)CC(=O)NCCCN2CCOCC2)cc1Cl	10.6% (inactive)	
Cc1cccc(NC(=S)NCCc2ccc(F)cc2)c1C	8.37% (inactive)	
Cc1ccc(-c2nn3c(=O)cc(CN4CCN(S(=O)(=O)c5ccc(Cl)cc5)CC4)nc3s2)cc1	7.37% (inactive)	
Fc1ccc(CN2CCc3nc(Nc4ccccc4)ncc3C2)cc1F	-40.7% (inactive)	
COc1ccc(Cl)cc1NC(=O)CN(C)C(=O)c1cc(-c2cccs2)nn1-c1ccccc1	8.22% [at 0.501 µM] (inactive)	
CC(C)N1CCC(=NNc2ccc([N+](=O)[O-])cc2S(=O)(=O)N2CCOCC2)CC1		15.8 µM (active)
CCC1=C/C(=C\c2ccc3c(c2)OCO3)C(=O)S1		11.2 µM (active)
Cc1ccc(CC2CC(=O)N(c3ccc4c(c3)OCCO4)C2=O)cc1 (stereo unspecified)	10.7% [at 102 µM] (inactive)	
CCCCN(C)S(=O)(=O)c1ccc(C(=O)Nc2sc3c(c2C(N)=O)CC(C)(C)NC3(C)C)cc1	8.97% (inactive)	
Cc1ccc(Nc2c(-c3ccc(C)s3)nc3ccccn23)cc1	-27% (inactive)	
O=C1c2ccccc2NC(c2ccccn2)N1NS(=O)(=O)c1ccccc1 (stereo unspecified)	-22.8% [at 102 µM] (inactive)	
CCC(CC)c1nnc(NC(=O)/C=C/c2ccco2)s1	11.7% (inactive)	
